In PubChem BioAssay (EPA / NIEHS):
Where “and” joins values, the source holds several entries; their conditions need not be identical. Equal entries are not always repeated. Some structures have more than one record in an assay (separate samples or runs), and their calls can disagree. Calls of active or inactive are those of the source. How the source made its calls: active means hit-call score of the fitted dose curve at least 0.9, where 1 is the maximum; inactive means score below 0.9.

Assays:
[1] = read-out: TIMP metallopeptidase inhibitor 1 (TIMP1), TIMP1 (gene 7076); assay: BSK_hDFCGF_TIMP1: BioMAP Diversity Plus: hDFCGF Assay for TIMP metallopeptidase inhibitor 1 (TIMP1) Biomarker Activity (AID 2283062); conditions: primary human foreskin fibroblasts; actives raise or lower the signal
Procedure, shortened: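 Primary human foreskin fibroblasts in the hDFCGF system were dosed with compound for 24 h, then TIMP-1 was measured by ELISA. Activity was fitted bidirectionally relative to DMSO control; parallel SRB staining assessed cytotoxicity.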

[2] = read-out: Monokine induced gamma interferon (MIG), CXCL9 (gene 4283); assay: BSK_hDFCGF_MIG: BioMAP Diversity Plus: hDFCGF Assay for Monokine induced gamma interferon (MIG) Biomarker Activity (AID 2283063); conditions: primary human foreskin fibroblasts; actives raise or lower the signal
Procedure, shortened: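 ELISA read-out of MIG from primary human dermal fibroblasts 24 h post-dosing. Gain or loss of signal fitted bidirectionally, DMSO as baseline.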

[3] = read-out: Matrix Metallopeptidase 1 (MMP1), MMP1 (gene 4312); assay: BSK_hDFCGF_MMP1: BioMAP Diversity Plus: hDFCGF Assay for Matrix Metallopeptidase 1 (MMP1) Biomarker Activity (AID 2283064); conditions: primary human foreskin fibroblasts; actives raise or lower the signal
Procedure, shortened: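 hDFCGF primary fibroblasts (human foreskin); chemical added; 24 h; MMP1 by ELISA; bidirectional fit vs DMSO.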

[4] = read-out: Vascular cell adhesion molecule 1 (VCAM1), VCAM1 (gene 7412); assay: BSK_hDFCGF_VCAM1: BioMAP Diversity Plus: hDFCGF Assay for Vascular cell adhesion molecule 1 (VCAM1) Biomarker Activity (AID 2283065); conditions: primary human foreskin fibroblasts; actives raise or lower the signal;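 on AC50: VCAM-1 protein level quantified by ELISA after 24 h chemical exposure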
Procedure, shortened: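 Primary human foreskin fibroblasts (hDFCGF system) were dosed with chemical and VCAM-1 was measured by ELISA 24 h later. Bidirectional curve fitting used DMSO as negative control and activity baseline.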

[5] = read-out: Plasminogen activator inhibitor-1 (PAI1), SERPINE1 (gene 5054); assay: BSK_hDFCGF_PAI1: BioMAP Diversity Plus: hDFCGF Assay for Plasminogen activator inhibitor-1 (PAI1) Biomarker Activity (AID 2283066); conditions: primary human foreskin fibroblasts; actives raise or lower the signal
Procedure, shortened: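 Primary dermal fibroblasts (human foreskin), hDFCGF system; compound 24 h; PAI-1 by ELISA; bidirectional fit vs DMSO control.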

[6] = read-out: Intercellular Adhesion Molecule 1 (ICAM1), ICAM1 (gene 3383); assay: BSK_KF3CT_ICAM1: BioMAP Diversity Plus: KF3CT Assay for Intercellular Adhesion Molecule 1 (ICAM1) Biomarker Activity (AID 2283067); conditions: primary human keratinocytes with fibroblasts; actives raise or lower the signal
Procedure, shortened: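 Human keratinocyte plus foreskin fibroblast primary co-culture was exposed to chemical for 24 h. ICAM-1 was then quantified by ELISA, and the data were fit bidirectionally against DMSO as the negative control and baseline.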

[7] = read-out: Interferon-gamma inducible Protein 10 (IP10), CXCL10 (gene 3627); assay: BSK_KF3CT_IP10: BioMAP Diversity Plus: KF3CT Assay for Interferon-gamma inducible Protein 10 (IP10) Biomarker Activity (AID 2283068); conditions: primary human keratinocytes with fibroblasts; actives raise or lower the signal
Procedure, shortened: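 Human keratinocyte plus foreskin fibroblast primary co-culture exposed to test chemical for 24 h; IP-10 measured by ELISA. Concentration-response fitted bidirectionally against DMSO control as baseline.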

[8] = BSK_KF3CT_SRB: Viability Assessment in the BioMAP Diversity Plus: KF3CT Assay (AID 2283069); conditions: primary human keratinocytes with fibroblasts;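 further: total protein by sulforhodamine B staining as a cytotoxicity measure; read 24 h after compound addition; fitted for both signal gain and loss against DMSO baseline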
Procedure, shortened: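 Keratinocytes co-cultured with foreskin fibroblasts (human primary); chemical added, 24 h; fix 10% TCA, stain 0.1% SRB, A560. Bidirectional fit vs DMSO.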

[9] = read-out: Interleukin-1 alpha (IL1a), IL1A (gene 3552); assay: BSK_KF3CT_IL1a: BioMAP Diversity Plus: KF3CT Assay for Interleukin-1 alpha (IL1a) Biomarker Activity (AID 2283070); conditions: primary human keratinocytes with fibroblasts; actives raise or lower the signal
Procedure, shortened: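 Chemicals were dosed onto co-cultured human keratinocytes and foreskin fibroblasts, IL-1a was quantified by ELISA at 24 h, and activity was fitted in both directions relative to DMSO controls.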

[10] = read-out: TIMP metallopeptidase inhibitor 2 (TIMP2), TIMP2 (gene 7077); assay: BSK_KF3CT_TIMP2: BioMAP Diversity Plus: KF3CT Assay for TIMP metallopeptidase inhibitor 2 (TIMP2) Biomarker Activity (AID 2283071); conditions: primary human keratinocytes with fibroblasts; actives raise or lower the signal
Procedure, shortened: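 Cells: human keratinocytes co-cultured with foreskin fibroblasts. Treat with chemical, 24 h. Measure TIMP-2 by ELISA; fit curves bidirectionally vs DMSO baseline.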

Measured: AC50

O=C(Nc1ccccc1)Nc1cnns1
inactive: all assays above

CCC(C)(NC(=O)c1cc(Cl)c(C)c(Cl)c1)C(=O)CCl (stereo unspecified)
active: [2] 6.77 µM | [3] 30.4 µM | [4] 5.49 µM | [5] 8.04 µM | [6] 16.5 µM | [7] 10.8 µM | [8] 31.8 µM | [9] 26.6 µM | [10] 16.6 µM

CC[C@H](C)[C@H]1O[C@]2(C=C[C@@H]1C)C[C@@H]1C[C@@H](C/C=C(\C)[C@@H](O[C@H]3C[C@H](OC)[C@@H](O[C@H]4C[C@H](OC)[C@@H](O)[C@H](C)O4)[C@H](C)O3)[C@@H](C)/C=C/C=C3\CO[C@@H]4[C@H](O)C(C)=C[C@@H](C(=O)O1)[C@]34O)O2 (tested in a mixture with another compound)
active: [1] 9.96 µM | [2] 12.9 µM | [3] 9.79 µM | [4] 9.78 µM | [5] 6.95 µM | [6] 14.1 µM | [7] 12.5 µM | [8] 14.1 µM | [9] 6.95 µM | [10] 12.6 µM

[2H]C1([2H])[n+]2ccccc2-c2cccc[n+]2C1([2H])[2H]
active: [3] 3.17 µM | [7] 4.43 µM | [9] 20 µM
not listed: [1]
inactive: all other assays above

O=C(O)C(F)(F)C(F)(F)C(F)(F)C(F)(F)C(F)(F)C(F)(F)C(F)(F)F
inactive: [1] | [2] | [3] | [4] | [6] | [7] | [8] | [9] | [10]
active: [2] 30 µM | [9] 30 µM

CCCN(CCC)c1c([N+](=O)[O-])cc(C(F)(F)F)cc1[N+](=O)[O-]
active: [3] 4.1 µM | [4] 7.77 µM | [7] 28.8 µM
not listed: [1] | [5]
inactive: all other assays above

CCOC1Oc2ccc(OS(C)(=O)=O)cc2C1(C)C (stereo unspecified)
not listed: [5]
inactive: all other assays above

CNC(=O)Oc1ccccc1OC(C)C
active: [3] 2.38 µM | [9] 0.987 µM
not listed: [5]
inactive: all other assays above

N#CN
not listed: [1]
inactive: all other assays above

Cc1[nH]c(=O)n(C(C)(C)C)c(=O)c1Cl
not listed: [5]
inactive: all other assays above

CNC(=O)CSP(=S)(OC)OC
not listed: [1] | [5]
inactive: all other assays above

O=S(=O)(O)C(F)(F)C(F)(F)C(F)(F)C(F)(F)C(F)(F)C(F)(F)C(F)(F)C(F)(F)F
active: [2] 30 µM and 50.4 µM | [4] 20 µM and 29.6 µM and 30 µM | [6] 29.9 µM | [7] 23.1 µM [middle of 5 runs] | [8] 39.2 µM and 29.9 µM | [9] 28.1 µM and 16.4 µM | [10] 33.9 µM and 35.3 µM
inactive: [2] | [3] | [4] | [6] | [7] | [8] | [9] | [10]

COP(=S)(OC)Oc1ccc([N+](=O)[O-])cc1
active: [1] 5.75 µM | [7] 9.18 µM | [10] 34.6 µM
not listed: [5]
inactive: all other assays above

Oc1cc(Cl)ccc1Oc1ccc(Cl)cc1Cl
active: [2] 20.4 µM and 14.1 µM and 23.9 µM | [3] 29.9 µM and 12.3 µM and 26.1 µM | [4] 8.72 µM [middle of 4 runs] | [5] 6.96 µM and 8.43 µM and 7.44 µM | [6] 32.2 µM [middle of 4 runs] | [7] 33.7 µM and 29 µM | [8] 30.1 µM and 14.4 µM and 28.2 µM | [9] 29.8 µM [middle of 4 runs] | [10] 30 µM and 29.7 µM and 20 µM
inactive: [7]

CNC(=O)/C=C(\C)OP(=O)(OC)OC
not listed: [1]
inactive: all other assays above

COC(=O)c1ccccc1S(=O)(=O)NC(=O)N(C)c1nc(C)nc(OC)n1
not listed: [5]
inactive: all other assays above

Cc1cc(C)nc(NC(=O)NS(=O)(=O)c2ccccc2C(=O)OC2COC2)n1
inactive: all assays above

Clc1ccccc1-c1nnc(-c2ccccc2Cl)nn1
active: [9] 2.76 µM
not listed: [5]
inactive: all other assays above

COP(=O)(OC)OC=C(Cl)Cl
not listed: [1]
inactive: all other assays above

C[C@H]1[C@H](c2ccc(Cl)cc2)SC(=O)N1C(=O)NC1CCCCC1
active: [3] 5.43 µM
not listed: [1]
inactive: all other assays above

OCCOc1ccccc1
not listed: [5]
inactive: all other assays above

O=[N+]([O-])c1c(Cl)c(Cl)c(Cl)c(Cl)c1Cl
inactive: [6]
active: [2] 29.3 µM | [3] 0.255 µM | [4] 20 µM | [5] 28.8 µM | [7] 17.6 µM | [8] 25.3 µM | [9] 24.4 µM | [10] 29.9 µM

CC(C)OC(=O)Nc1cccc(Cl)c1
not listed: [5]
inactive: all other assays above

COC(=O)c1ccccc1S(=O)(=O)NC(=O)Nc1nc(C)nc(OC)n1
not listed: [1]
inactive: all other assays above
